Most compounds without a hit are left out; they make up all but 19% or so of the library.
DT40 TDP1 no CPT = qHTS for Inhibitors of human tyrosyl-DNA phosphodiesterase 1 (TDP1): qHTS in cells in absence of CPT. DT40 Tdp1-/- hTDP1 cells, no CPT, ATP luminescence, 48 h. Potency, µM (doses to about 46.2 µM), hits mostly inhibitors. hit rate 15% among 420,000; also: nearly all actives have a fitted effect of over 55% in size
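Readout: luminescence from CellTiter-Glo after 30 min in the dark at RT. Cells: DT40 Tdp1-/- with stable hTDP1, 400/well. Exposure: compounds alone, ≥48 hr, 37 °C.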
IL-1B inflam inh = inflammasome signaling inhibition, IL-1 beta readout; hit rate 4.7% among 360,000; THP-1 LPS/ATP IL-1B secretion, AlphaLISA, 16 h; stronger effect = lower value; activity change, % at 57.5 µM; AID 743279; in the data active = activity change below about -50%; inconclusive = mostly about -30% to -49%
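Secreted IL-1B measured by AlphaLISA bead assay after 16 h compound exposure of THP-1 cells; compounds (final up to 57.5 uM) added 1 h before LPS (250 ng/mL) and ATP (1.25 mM) stimulation; lower signal means less secretion.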
HT1080 IDH1KD tx = kills HT-1080 cells with IDH1 knockdown; hit rate 2% among 360,000; HT-1080 IDH1 knockdown viability, ATP luminescence, 48 h; Potency, µM (titrated, usually from 46.1 µM), hits mostly cytotoxic
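Viability of IDH1-knockdown HT-1080 fibrosarcoma cells was assessed by CellTiter-Glo after 48 h at 37 °C with titrated compound; concentration-effect curves were classified by fit quality and response size.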
HT1080NT lethal = kills 2HG-producing HT-1080-NT fibrosarcoma cells; HT-1080-NT fibrosarcoma viability, CellTiter-Glo ATP luminescence, 48 h; Potency, µM (doses to about 46.1 µM), actives largely listed as cytotoxic; hit rate 1.6% among 360,000; AID 686970;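 also: NT is the 2HG producing partner of a matched IDH1 knockdown line; nearly all actives have a fitted effect of over 55% in size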
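Viability by CellTiter-Glo luminescence after 48 h compound exposure at 37C of HT-1080-NT cells (750/well, RPMI, 5% FBS). % activity scaled between DMSO wells and medium-only wells, then curve-fitted and categorized by curve class.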
TDP1 cell CPT = DT40-hTDP1 cell growth loss with CPT. chicken DT40 Tdp1-/-;hTDP1 cells + 20 nM CPT, ATP luminescence, 48 h. Potency, µM (titrated, usually from 46.2 µM), most hits filed as inhibitors. hit rate 12% among 420,000. AID 686979; also: nearly all actives have a fitted effect of over 55% in size
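Chicken DT40 Tdp1-/- cells stably complemented with human TDP1 were seeded at 400 cells/well in medium containing 20 nM camptothecin, exposed to pin-transferred compounds, and grown at 37 °C for at least 48 hr. Viability was read as ATP luminescence.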
Hits are given with their value; - = inactive; ? = inconclusive; . = not tested or not shown; [ ] = another dose, or the depositor's remark. Unless noted, calls follow the shape of the dose curve; as a rule, active = well fitted curve in the direction sought with a large enough effect; inconclusive = small, poorly fitted or top-dose-only effect, or another doubt; inactive = no such curve, though single readings can be large; an effect the other way counts as inactive or inconclusive.

SMILES	DT40 TDP1 no CPT	IL-1B inflam inh	HT1080 IDH1KD tx	HT1080NT lethal	TDP1 cell CPT
COc1ccc(-c2nnn(CC(=O)N(CC(=O)NC3CCCC3)c3ccccc3)n2)cc1OC	14.6µM	-	-	-	?
CCCNC(=O)c1ccc(N2CCC3(CC2)CC(c2ccccc2)=NO3)c(NC(=O)Cc2ccc(F)cc2)c1	18µM	-	-	-	?
CCC(=O)N1CCc2cc(Br)cc(S(=O)(=O)NCc3ccccc3)c21	?	.	.	.	-
CCOc1ccc(CN2CCc3nc(N4CCN(c5ccccn5)CC4)ncc3C2)cc1OC	23µM	.	.	.	23µM
Cc1cccc(C)c1OCC(=O)N(Cc1ccc(N(C)C)cc1)C1CCS(=O)(=O)C1 (stereo unspecified)	-	-	-	-	-
CCCCc1c(O)nc(SCC(=O)N2CCOCC2)n(-c2ccccc2OC)c1=O	-	-	-	-	-
CN(CC(=O)Nc1ccc(F)c(F)c1F)C(=O)CCN1C(=O)C2CC=CCC2C1=O (stereo unspecified)	-	-	-	-	-
COc1ccc(-c2cn[nH]c2-c2ccc(OCc3ccc([N+](=O)[O-])cc3)cc2O)cc1OC	21µM	?	-	-	?
CC1CCN(CC(O)COc2ccc(-c3ccccc3)cc2)CC1 (stereo unspecified)	18µM	-	-	?	?
c1ccc(NC2=NCCN2CCCC2CCCC2)cc1	?	-	-	-	?
COc1ccc([C@H]2C[C@@H](n3cc(-c4ccc(F)cc4)nn3)[C@H](O)CN2C(=O)C2CCCCC2)cc1	8.2µM	-	-	-	?
COC(=O)c1sc(N2C(=O)c3oc4cc(C)c(C)cc4c(=O)c3C2c2ccccc2F)nc1C (stereo unspecified)	-	.	.	.	-
Cc1cccc(N2CCN(C(=O)Cn3ncc4c5ccccc5n(C)c4c3=O)CC2)c1C	-	.	.	.	-
CCC/C=C/c1ccc(CN2C(C)C(=O)N(Cc3cn(CCC4OCCCO4)nn3)CCS2(=O)=O)cc1 (stereo unspecified)	13µM	-	-	-	?
CC(=O)Nc1ccc(S(=O)(=O)Nc2cc(-c3cn4ccccc4n3)ccc2C)cc1	21µM	.	.	.	?
CCOC(=O)c1c(C)[nH]c(C(=O)NNC(=O)c2ccccc2)c1C	-	-	-	-	-
COCc1cc(=O)[nH]c(SCCS(=O)(=O)c2ccc(Cl)cc2Cl)n1	?	-	-	-	21µM
CCN(C(=O)c1cccs1)c1nc(-c2ccc(OC)cc2)cs1	?	-	-	?	-
O=C(CSc1ccc2nc(-c3ccccc3)cn2n1)Nc1ccccc1	25.9µM	.	.	.	?
CCN(CC)S(=O)(=O)c1ccc2oc(C(=O)N3CCOCC3)c(C)c2c1	?	-	-	-	-
COc1ccc(-c2nc(CCl)cs2)cc1OC	12µM	-	-	-	4.6µM
CCc1cc2c(=O)nc3n(c2s1)Cc1ccccc1/C3=C(/O)c1cccc([N+](=O)[O-])c1	?	-	?	-[9.24 µM]	?
O=C(c1cc(S(=O)(=O)N2CCCCC2)ccc1Cl)N1CCOCC1	-	-	-	-	-
CN1CCC[C@@H]1CCNC(=O)c1cccc2c1C(=O)c1ccc(N3CCCC3)cc1S2(=O)=O	-	-	-	-	?
Cc1cccc(NS(=O)(=O)c2ccc3c(c2)OCCO3)c1	-	-	-	-	-
SMILES	DT40 TDP1 no CPT	IL-1B inflam inh	HT1080 IDH1KD tx	HT1080NT lethal	TDP1 cell CPT
CCCCCCN1C[C@@H](O)[C@H](n2cc(C3CC3)nn2)C[C@@H]1c1ccccc1	16µM	-	-	-	18µM
O=C1CCC(C(=O)OCC(=O)N2N=C3/C(=C/c4ccccc4)CCCC3C2c2ccccc2)N1 (stereo unspecified)	23µM	-	-	-	?
Cc1cc(C)cc(NC(=O)C2CCCCN2S(=O)(=O)c2ccccc2)c1 (stereo unspecified)	13µM	-	-	-	21µM
CCOC(=O)Cc1c(C)nc2c(-c3ccc(Cl)cc3)c(C(F)(F)F)nn2c1C	23.1µM	.	.	.	23.1µM
O=C(NCc1nc2ccccc2[nH]1)C1=C[C@H](c2csc3ccccc23)C[C@H](OCc2ccc(CO)cc2)O1	15µM	-	-	-	?
COc1ccc(C2CC(c3ccccc3Cl)=NN2c2ccc(S(N)(=O)=O)cc2)cc1 (stereo unspecified)	?	?	?	18.4µM	?
Cc1nn2cnnc2c(C)c1Cc1c(F)cccc1Cl	?	-	-	-	-
O=C(NCc1cnc2ccccn12)C1CCC(=O)N(Cc2cccc(F)c2)C1 (stereo unspecified)	-	-	-	-	-
Cc1ccccc1NC(=S)NCCO	-	-	-	-	-
C[C@@H]1CN([C@@H](C)CO)C(=O)c2cc(Br)cnc2O[C@@H]1CN(C)Cc1ccc(Oc2ccccc2)cc1	16.4µM	-51.6	-	-	-
COc1ccc(C(=O)NCC(=O)OCC(=O)c2c(C)[nH]c3ccccc23)cc1OC	-	-	-	-	-
COC(=O)COc1cccc(NS(=O)(=O)c2cccc([N+](=O)[O-])c2)c1	-	-194	-	-	-
CCOC(=O)c1[nH]c(C)c(C(=O)Nc2cccc(Cl)c2C)c1C	16µM	-	7.9µM	11µM	10µM
CCn1c(=O)c(CCC(=O)NCC2CCCO2)c(C)c2c(C)nn(-c3ccccc3)c21 (stereo unspecified)	?	-	-	-	16µM
CCOC(=O)c1c(NC(=O)CSc2nnc(CNc3ccc(Cl)cc3)o2)sc(C)c1C	13µM	-	-	-	?
O=[N+]([O-])c1ccc(N/N=C/c2cccnc2)cc1	6.5µM	-	7.3µM	-	5.8µM
COc1cc2c(cc1OC)CN(C(=O)c1ccncc1)CC2	-	-	-	-	-
CN(C)c1ccc(NC(=O)c2sc(SCC(=O)Nc3nccs3)nc2N)cc1	16µM	-	-	-	?
O=C(COc1nsnc1N1CCOCC1)Nc1ccc([N+](=O)[O-])cc1	23.1µM	-	-	-	29.1µM
O=C(O)c1cc(-c2cccc(Cl)c2)nc2nc(N3CCCCC3)sc12	?	-	-	-	?
CC(C)Cc1ccc(C(C)/C=C2/CCC(CN3CCCCC3)C2=O)cc1 (stereo unspecified)	2.91µM	-106.2	?	?	2.91µM
CCCCCn1ccc(=O)c2c(C(F)(F)F)nccc21	18.4µM	-	-	-	13µM
CC1CCCCN1CCCNC(=O)c1ccc2c(c1)sc1nc(-c3ccc(F)cc3)cn12 (stereo unspecified)	3.26µM	.	.	.	2.31µM
CCCCCCCCN1C(=O)[C@H](CC(=O)NCC23CC4CC(CC(C4)C2)C3)C[C@@]2(C(=O)OC)CC(C)(C)CC=C12	?	-	-	-	-
COc1ccc2c(c1)c(C(C)=O)c(C)n2-c1ccccc1	-	-	-	-	-
Cc1ccnc(N2C3CCC2CC(O)(c2ccccc2)C3)n1 (stereo unspecified)	-	-	-	-	-
COc1ccc(S(=O)(=O)Nc2ccc3c(c2)N(C(C)=O)CCC3)cc1OC	?	-	-	-	?
COc1ccc(C(=O)N2CCCC(c3cc(C(=O)NCc4ccc(F)cc4)no3)C2)cc1 (stereo unspecified)	?	-	-	-	14.6µM
Cc1cccc(C(=O)NCCN2CCN(c3ccccc3)CC2)c1	-	-	-	-	-
COc1ccccc1NC(=O)c1cc2c(=O)n(Cc3cccs3)ccc2nc1C	23.1µM	.	.	.	?

Assay outcomes (PubChem BioAssay)
